# Data published in PubChem BioAssay (NCATS).
# Records with an inconclusive call do not appear. Where a call stands in place of a potency, no number is given. Unmarked numbers belong to inactive results. Active and inactive are the calls of the source. Calls follow the shape of the dose curve; as a rule, active = well fitted curve in the direction sought with a large enough effect; inconclusive = small, poorly fitted or top-dose-only effect, or another doubt; inactive = no such curve, though single readings can be large; an effect the other way counts as inactive or inconclusive. Non-standard residues stand in square brackets, D forms with d. Residues, ends and D or L forms follow the SMILES beside them. Dip = N[C@H](C(=O)O)C(c1ccccc1)c1ccccc1
# Experiments:
# [1] = BET inhibitor-based combinations targeting novel dependencies in MECOM-rearranged (r) AML: OCI-AML3 cell line (AID 2202232); conditions: CellTiter-Glo luminescence, 48 h; Potency: OCI-AML3 viability; series mostly up to 46 µM; also: nearly all actives have a fitted effect of over 35% in size
# Outline: (§1)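 Here, 11-point titrations of each agent were applied to 500 seeded cells and incubated 48 hr; CellTiter-Glo signal, scaled against DMSO and empty wells, was integrated as AUC, then Z-scored within the individual line.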
# [2] = BET inhibitor-based combinations targeting novel dependencies in MECOM-rearranged (r) AML: UCSD-AML1 cell line (AID 2202235); conditions: UCSD-AML1 AML cells viability, CellTiter-Glo, 48 h; series mostly up to 46 µM; also: nearly all actives have a fitted effect of over 40% in size; also: potency is read from the fitted curve at half-maximal effect
# Outline: (§2)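 Normalized to DMSO and empty-well controls, the luminescence data from CellTiter-Glo after 48 hr drug exposure were fitted across 11 concentrations. Reported metrics are area under the dose-response curve and its Z-transformed form.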
# [3] = BET inhibitor-based combinations targeting novel dependencies in MECOM-rearranged (r) AML: AML-191 cell line (AID 2202236; also: nearly all actives have a fitted effect of over 35% in size; also: potency is read from the fitted curve at half-maximal effect); conditions: AML-191 viability, CellTiter-Glo luminescence, 48 h; series mostly up to 46 µM
# Outline: as §1
# [4] = BET inhibitor-based combinations targeting novel dependencies in MECOM-rearranged (r) AML: AML-194 cell line (AID 2202237; also: nearly all actives have a fitted effect of over 40% in size; also: potency is read from the fitted curve at half-maximal effect); conditions: AML-194 (MECOM-r AML) viability, CellTiter-Glo, 48 h; series mostly up to 46 µM
# Outline: as §1
# [5] = BET inhibitor-based combinations targeting novel dependencies in MECOM-rearranged (r) AML: HNT-34 cell line (AID 2202234); conditions: HNT-34 AML viability, CellTiter-Glo luminescence, 48 h; series mostly up to 46 µM; also: nearly all actives have a fitted effect of over 35% in size; also: potency is read from the fitted curve at half-maximal effect
# Outline: as §2
# [6] = BET inhibitor-based combinations targeting novel dependencies in MECOM-rearranged (r) AML: MV-4-11 cell line (AID 2202233); conditions: MV-4-11 AML viability, CellTiter-Glo luminescence, 48 h; series mostly up to 46 µM; also: nearly all actives have a fitted effect of over 45% in size; also: potency is read from the fitted curve at half-maximal effect
# Outline: as §2
smiles,measurement,setting,value
COC(=O)N[C@H](C(=O)N1CCC[C@H]1c1ncc(-c2ccc(-c3ccc(-c4cnc([C@@H]5CCCN5C(=O)[C@@H](NC(=O)OC)C(C)C)[nH]4)cc3)cc2)[nH]1)C(C)C,Potency,[1],inactive
same,Potency,[2],inactive
CC(C)c1onc(-c2c(Cl)cccc2Cl)c1COc1ccc(/C=C/c2cccc(C(=O)O)c2)c(Cl)c1,Potency,[2],inactive
same,Potency,[3],inactive
same,Potency,[4],inactive
COc1ccc(S(=O)(=O)NCc2ccc(C(=O)NCCc3ccc(Cl)cn3)cc2)cc1,Potency,[5],inactive
same,Potency,[3],inactive
same,Potency,[4],inactive
COC[C@@H](c1ccc(C(F)(F)F)cc1)N1CCN(C2(C)CCN(C(=O)c3c(C)ncnc3C)CC2)C[C@@H]1C,Potency,[2],inactive
same,Potency,[3],inactive
same,Potency,[4],inactive
N#C/C(=C(/N)Sc1ccc(N)cc1)c1ccccc1C(F)(F)F,Potency,[6],18.6 µM (active)
same,Potency,[3],5.9 µM (active)
same,Potency,[4],16.6 µM (active)
Cc1nc(C)c(CN2CCN(C(c3ccc(F)cc3)c3ccc(F)cc3)CC2)nc1C,Potency,[6],18.6 µM (active)
same,Potency,[4],20.9 µM (active)
COc1ccc2c(c1)[C@]1(C[C@H]1c1ccc3c(/C=C/c4ccc(CN5C[C@@H](C)O[C@@H](C)C5)cc4)n[nH]c3c1)C(=O)N2,Potency,[5],1.32 µM (active)
same,Potency,[2],18.6 µM (active)
same,Potency,[3],0.417 µM (active)
same,Potency,[4],0.132 µM (active)
C=C1C[C@H]2C=Nc3cc(OCCCOc4cc5c(cc4OC)C(=O)N4CC(=C)C[C@H]4C=N5)c(OC)cc3C(=O)N2C1,Potency,[6],inactive
same,Potency,[2],inactive
same,Potency,[4],0.0015 µM (active)
C/C=C/C[C@@H](C)C(=O)[C@H]1C(=O)N[C@@H](C(C)C)C(=O)N(C)CC(=O)N(C)[C@@H](CC(C)C)C(=O)N[C@@H](C(C)C)C(=O)N(C)[C@@H](CC(C)C)C(=O)N[C@@H](C)C(=O)N[C@H](C)C(=O)N(C)[C@@H](CC(C)C)C(=O)N(C)[C@@H](CC(C)C)C(=O)N(C)[C@@H](C(C)C)C(=O)N1C,Potency,[6],8.11 µM (active)
same,Potency,[3],9.1 µM (active)
same,Potency,[4],10.2 µM (active)
CCC1CCCCN1C(=O)n1ncc(C(O)(c2ccccc2)c2ccccc2)n1 (configuration not stated),Potency,[6],14.8 µM (active)
same,Potency,[3],14.8 µM (active)
CN(C)CCOc1ccc(/C(=C(/CCCl)c2ccccc2)c2ccccc2)cc1,Potency,[2],inactive
CCOC(=N)c1nc2ccc3ncnc(Nc4cc(F)c(F)cc4Cl)c3c2s1,Potency,[6],16.6 µM (active)
same,Potency,[3],5.25 µM (active)
same,Potency,[4],6.61 µM (active)
CCN(CC)C(=O)Cc1csc(NS(=O)(=O)c2cccc(Cl)c2C)n1,Potency,[5],inactive
same,Potency,[2],inactive
Cc1cc(Oc2ccc3nc(COc4ccc(CC5SC(=O)NC5=O)cc4)n(C)c3c2)cc(C)c1N (configuration not stated),Potency,[5],inactive
same,Potency,[2],inactive
same,Potency,[4],inactive
CC[C@H](C)[C@@H]([C@@H](CC(=O)N1CCC[C@H]1[C@H](OC)[C@@H](C)C(=O)N[C@@H](Cc1ccccc1)c1nccs1)OC)N(C)C(=O)[C@@H](NC(=O)[C@H](C(C)C)N(C)C)C(C)C,Potency,[5],inactive
same,Potency,[3],inactive
same,Potency,[4],inactive
COc1ccc(CC2c3cc(OC)c(OC)cc3CC[N+]2(C)CCC(=O)OCCCCCOC(=O)CC[N+]2(C)CCc3cc(OC)c(OC)cc3C2Cc2ccc(OC)c(OC)c2)cc1OC (configuration not stated),Potency,[6],18.6 µM (active)
same,Potency,[2],inactive
same,Potency,[4],inactive
O=C(NO)C1(CS(=O)(=O)c2ccc(Oc3ccc(Cl)cc3)cc2)CCOCC1,Potency,[5],8.33 µM (active)
Cc1c(O)cccc1C(=O)NC(CSc1ccccc1)C(O)CN1CC2CCCCC2CC1C(=O)NC(C)(C)C (configuration not stated),Potency,[4],26.3 µM (active)
Nc1nccc(-c2c(-c3ccc(F)cc3)ncn2C2CCN(Cc3ccon3)CC2)n1,Potency,[5],8.33 µM (active)
CC1=C(c2ccc(O)cc2)[C@H](c2ccc(OCCN3CCCCC3)cc2)Oc2cc(O)ccc21,Potency,[4],inactive
O=C(Nc1cnccc1Cl)N1CCN(Cc2ccc3c(c2)OC(F)(F)O3)CC1,Potency,[2],inactive
same,Potency,[4],inactive
NCCCC[C@H](NC(=O)[C@@H](NC(=O)[C@H](Cc1c[nH]c2ccccc12)NC(=O)[C@H](CCCCN)NC(=O)[C@H](CCCCN)NC(=O)[C@H](Cc1c[nH]c2ccccc12)NC(=O)[C@H](Cc1c[nH]c2ccccc12)NC(=O)[C@H](CCCCN)NC(=O)[C@@H](N)CCCCN)C(c1ccccc1)c1ccccc1)C(N)=O (H-KKWWKKW[Dip]K-NH2),Potency,[2],inactive
same,Potency,[4],inactive
CN1C(=O)N(c2cc(Cl)cc(Cl)c2)C(=O)[C@]12CN(Cc1cc(C(=O)O)cs1)C[C@H]2c1ccc(C#N)cc1,Potency,[5],inactive
same,Potency,[4],inactive
CCS(=O)(=O)c1ccc2oc(-c3ccc4ccccc4c3)nc2c1,Potency,[2],inactive
O=C(CCNC(=O)c1ccc(OC(F)(F)F)cc1)N[C@@H]1CCCc2ccccc21,Potency,[2],inactive
same,Potency,[4],inactive
COc1ccc2c(c1)C(c1ccc(F)cc1)=C(CN1CCCC1)CO2,Potency,[2],inactive
same,Potency,[3],inactive
same,Potency,[4],inactive
Clc1cc(Cl)cc(CNc2ncncc2-c2ccc3c(c2)OCO3)c1,Potency,[6],23.5 µM (active)
same,Potency,[2],inactive
same,Potency,[4],26.3 µM (active)
Clc1cccc(C(c2ccc3nc[nH]c3c2)n2ccnc2)c1 (configuration not stated),Potency,[5],inactive
same,Potency,[2],inactive
same,Potency,[3],inactive
same,Potency,[4],inactive
C[C@@]1(c2ncncc2F)NC(=O)c2cc(-c3cn[nH]c3)ccc21,Potency,[6],14.8 µM (active)
same,Potency,[3],20.9 µM (active)
C=CC(=O)N1CC(N2CCN(C(=O)CNc3cc(C4(C)CC4)c(Cl)cc3O)CC2)C1,Potency,[2],inactive
same,Potency,[3],inactive
same,Potency,[4],inactive
C#C[C@]1(O)CC[C@H]2[C@@H]3CCc4cc(O)ccc4[C@H]3CC[C@@]21C,Potency,[6],20.9 µM (active)
same,Potency,[3],14.8 µM (active)
same,Potency,[4],20.9 µM (active)
CCc1cnn2c(NCc3ccc[n+]([O-])c3)cc(N3CCCC[C@H]3CCO)nc12,Potency,[2],0.0235 µM (active)
same,Potency,[3],0.0263 µM (active)
same,Potency,[4],0.0372 µM (active)
CN(C)CCNC(=O)COc1c2cccc1Cc1cccc(c1OCC(=O)NCCN(C)C)Cc1cccc(c1OCC(=O)NCCN(C)C)Cc1cccc(c1OCC(=O)NCCN(C)C)C2,Potency,[2],0.428 µM (active)
same,Potency,[3],0.428 µM (active)
O=C(Nc1ccc(OC(F)(F)Cl)cc1)c1cnc(N2CC[C@@H](O)C2)c(-c2ccn[nH]2)c1,Potency,[5],0.0105 µM (active)
same,Potency,[2],inactive
same,Potency,[4],18.6 µM (active)
CCOc1cc(CC(=O)N[C@@H](CC(C)C)c2ccccc2N2CCCCC2)ccc1C(=O)O,Potency,[5],inactive
same,Potency,[2],inactive
same,Potency,[3],inactive
Cc1noc(-c2ccc(-c3ccc(C4(C(=O)O)CC4)cc3)cc2)c1NC(=O)O[C@H](C)c1ccccc1,Potency,[4],inactive
CCCCCCCCCCCCCC(=O)N[C@H](CO)[C@H](O)c1ccc([N+](=O)[O-])cc1,Potency,[2],inactive
same,Potency,[4],inactive
CC(=O)N1CCN(c2ccc(NC(=O)Cc3cnc(-c4ccnc(F)c4)c(C)c3)nc2)CC1,Potency,[4],inactive
O=C(/C=C/c1ccc(/C=C/C(=O)Nc2ccc(C3=NCCN3)cc2)cc1)Nc1ccc(C2=NCCN2)cc1,viability (% of control),[5],109% [at 5.12 µM]
same,viability (% of control),[2],115% [at 5.12 µM]
same,viability (% of control),[3],109% [at 5.12 µM]
same,viability (% of control),[4],108% [at 5.12 µM]
CO[C@H]1C[C@@H]2CC[C@@H](C)[C@@](O)(O2)C(=O)C(=O)N2CCCC[C@@H]2C(=O)O[C@H]([C@@H](C)C[C@@H]2CC[C@H](O)[C@H](OC)C2)CC(=O)[C@H](C)C=C(C)[C@@H](O)[C@@H](OC)C(=O)[C@H](C)C[C@H](C)C=CC=CC=C1C,Potency,[2],0.0017 µM (active)
CC(=O)O/N=C1/C(c2c(O)[nH]c3cc(Br)ccc23)=Nc2ccccc21,Potency,[5],2.95 µM (active)
same,Potency,[2],inactive
same,Potency,[3],18.6 µM (active)
